HIF-2a block = HIF-2a inhibition; 786-0 RCC cells HIF-2a reporter, luciferase luminescence, overnight; inhibition, % at 18.8 µM; hit rate 0.72% among 360,000;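 active means inhibition of the luminescence signal of 40% or more relative to plate controls, in a single-dose primary screen at 18.75 µM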
TWEAK-Fn14 inh = blocks TWEAK-Fn14 interaction in a reporter cell assay; AID 1159606; inhibition, % at 10 µM; hit rate 2% among 360,000; TWEAK-stimulated Fn14 reporter cells, luciferase luminescence, 8 h; in the data active means inhibition above about 50%
CF NFkB block = blocks PAF-induced NF-kB reporter in cystic fibrosis cells; KKLEB NF-kB-GFP reporter, GFP fluorescence overnight; inhibition, % at 5 µM; hit rate 0.86% among 360,000; AID 588850;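 active means at least 50% inhibition at 5 µM, scaled per plate between neutral and stimulator controls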;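 further: PAF is a Pseudomonas aeruginosa culture filtrate used as stimulus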
KKLEB cytotox = reduces viability of KKLEB cystic fibrosis airway cells; KKLEB CF airway cells viability, ATPlite luminescence, overnight; active compounds read low; cells stimulated with P. aeruginosa culture filtrate; activity change (cytotoxicity), % at 5 µM; hit rate 0.36% among 360,000; AID 602141;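 active means corrected activity change at or below -50% at 5 µM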
TROY signal inh = inhibitors of TROY-dependent NF-kB signaling. inhibition, % at 10 µM. Q293 LMP1-TROYcd NF-kB luciferase reporter, 4 h. hit rate 0.98% among 360,000. AID 1347056;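 active means compounds whose plate-normalised and pattern-corrected inhibition of the luciferase reporter signal at the single screening dose is 50% or more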
Peg3 promoter = reduces Peg3 promoter-driven luciferase expression in HeLa. HeLa PEG-Prom luciferase reporter, luminescence, overnight. inhibition, % at 20 µM. hit rate 1.7% among 360,000. AID 588405;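 active means inhibition of at least 50% at 20 µM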
A number is an active result; . = inactive; / = no result shown. Sampled rows, rich in hits. Any-hit rate of the full collection: about 3.9%.

SMILES | HIF-2a block | TWEAK-Fn14 inh | CF NFkB block | KKLEB cytotox | TROY signal inh | Peg3 promoter
N=C1S/C(=C\c2cn[nH]c2-c2ccc(F)cc2)C(=O)N1c1ccccc1F | . | . | 50 | . | . | .
COC(=O)c1[nH]c2ccccc2c1NC(=O)CN1CCN(c2cccc(Cl)c2)CC1 | . | 59 | . | . | . | .
N#Cc1c(N)nc(SCC(=O)C23CC4CC(CC(C4)C2)C3)c(C#N)c1-c1ccc(Cl)cc1 | . | . | . | . | . | .
c1ccc(OCCSc2nnc3sc4ccccc4n23)cc1 | . | 91 | . | . | 67 | .
Cc1ccc2cc3c(N)c(C(=O)Nc4c(C)[nH]c(=O)[nH]c4=O)sc3nc2c1 | . | . | . | . | . | .
COc1cc2nc(CN3CCOCC3)n(CC(=O)N3CCCCCC3)c(=O)c2cc1OC | . | . | . | . | . | .
COc1cccc(NC(=O)NNS(=O)(=O)c2ccc(OC)cc2OC)c1 | . | . | . | . | . | .
COCCNC(=O)C(c1cccs1)N(C(=O)Cn1nnc2ccccc21)c1ccccc1 (configuration not stated) | . | . | . | . | . | .
CCOC(=O)Cn1cc(Cn2c3ccccc3c(=O)n2C(C)C)nn1 | . | . | . | . | . | .
N#CNC(=Nc1ccccc1)SCc1ccc(C(=O)O)cc1 | . | . | . | . | . | .
O=C(COc1ccc(C(=O)c2ccc(F)cc2)cc1)Nc1cccc(S(=O)(=O)N2CCOCC2)c1 | . | 57 | . | . | 54 | .
CN1OC[C@@H]2CN(C(=O)C(C)(C)C)[C@H](c3cccc(Br)c3)C[C@@H]21 | . | 61 | . | . | 64 | .
Cc1ccc(C(=O)COC(=O)c2ccc3c(c2)C(=O)N(c2cccc4ncccc24)C3=O)cc1 | . | . | . | . | . | 102
COC(=O)C1=C(C(=O)OC)[C@@H]2N(Cc3ccccc3)c3ccccc3[C@@]23C[C@@H](C(=O)OC)N(C(=O)c2cccs2)C3=N1 | . | 61 | . | . | . | 81
CC(=O)Nc1ccc(CNc2nc(NCC3CC3)nc3ccsc23)cc1 | . | . | . | . | . | .
Cc1nc2cc(N3CCOCC3)c(NC(=O)C3CC3)cc2c(=O)n1Cc1ccccc1 | . | . | . | . | . | .
O=[N+]([O-])c1ccc(/C=N/NS(=O)(=O)c2ccc(Cl)cc2)o1 | . | . | . | . | . | .
CC(C)(C)N(NC(=O)Nc1ccc(Cl)c(Cl)c1)C(=O)c1ccccc1 | . | . | . | . | / | 61
Cc1ccc(C(=O)Nc2nc(-c3ccco3)c(-c3ccco3)s2)o1 | . | 83 | . | . | . | .
COc1ccc(NS(=O)(=O)c2ccc(NC(=O)Cc3cccs3)cc2)cc1 | . | . | . | . | 65 | .
O=S(=O)(NC1c2cccc3cccc(c23)C1Sc1ncccn1)c1ccccc1 (configuration not stated) | . | 108 | . | . | 91 | .
O=C(O)c1ccc(S(=O)(=O)/N=C2\C=C(Nc3ccccc3F)C(=O)c3ccccc32)cc1 | . | 96.4 | 102.0 | -69.6 | . | 103.8
Cc1ccc(C)c(NC(=O)c2cc(S(=O)(=O)N3CCOCC3)cn2C)c1 | . | . | . | . | . | .
COc1ccc(Cl)cc1C(=O)OCC(=O)NCCNC(=O)COC(=O)c1cc(Cl)ccc1OC | . | . | . | . | . | .
O=C(CCCN1C(=O)/C(=C/c2ccco2)SC1=S)Nc1ccccc1C(=O)O | . | . | . | . | . | .
SMILES | HIF-2a block | TWEAK-Fn14 inh | CF NFkB block | KKLEB cytotox | TROY signal inh | Peg3 promoter
Cc1nn2cc(-c3ccc(Cl)cc3)nc2s1 | . | 63.1 | . | . | . | .
Cc1c(C(=O)OCc2ccccc2)[nH]c2c1C(=O)CC(c1ccco1)C2 (configuration not stated) | . | . | 56.6 | . | . | .
Oc1c(Cl)cc(Cl)cc1CNc1nccs1 | . | . | . | . | . | .
Cc1cc(Cl)nc(Cl)c1C(=O)NCCc1ccccc1 | . | . | . | . | . | .
CC(C)n1cc(CN2CCCC(CO)(Cc3cccc(Cl)c3)C2)cn1 (configuration not stated) | . | . | . | . | 51 | .
O=C(c1ccc(Cl)c(S(=O)(=O)N2CCCCCC2)c1)N1CCCCC1 | . | . | . | . | . | .
c1ccc(-c2cn3nc(-c4ccccc4)c(-c4ccccc4)nc3n2)cc1 | . | . | . | . | . | .
Cc1[nH]c2ccccc2c1/C=C/c1nc2ccccc2c(=O)n1CCO | . | . | . | . | 55 | .

Compound activity as filed in PubChem.
